Wnt bcat act = Wnt/beta-catenin pathway activators, primary screen, cell-based, plate reader, single point | Wnt/beta-catenin reporter cell assay, activator | activation, % at 9.35 µM | 300,000 tested, 1.2% active | AID 743398, 2014; in the data active means activation above about 30%, passing the limit was not always enough;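 further: 0% = neutral control wells and 100% = positive control wells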
TRPM1 prom inh = inhibitors of MITF-dependent TRPM1 promoter reporter, primary screen, cell-based, SK-MEL-5, single point, luciferase; SK-MEL-5 TRPM1 promoter luciferase, 24 h; inhibition, % at 12.5 µM; 330,000 tested, 0.83% active; AID 488899, 2010;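 active means mean inhibition across replicates of 60% or more, whatever share of single replicates reaches that level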
EWS-Fli block = EWS/Fli-driven NR0B1 reporter inhibitors, primary screen, A673 cells, NR0B1 luciferase, luminescence, MLPCN library | inhibition, % at 12.6 µM | viability-normalised | AID 651661, 2012 | 350,000 tested, 0.67% active;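 active means mean inhibition of at least 50% after viability correction, with every replicate also passing that limit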;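 further: firefly luciferase signal divided by Alamar Blue viability fluorescence both relative to DMSO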
MITF act = activators of MITF-driven TRPM1 promoter reporter, primary screen, cell-based, SK-MEL-5, luciferase, single point | SK-MEL-5 TRPM1-promoter luciferase, 24 h; % of positive control, neutral wells = 0 | activation, % at 12.5 µM | 300,000 tested, 0.75% active | AID 588334, 2011;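 active means mean activation of at least 80% with every replicate also reaching 80%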;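 further: 0% = neutral control wells and 100% = parthenolide positive control wells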
esBAF inh = Bmi1 luciferase reporter increase in mESCs, primary screen, esBAF inhibitor project, mouse ES cells, Bmi1 luciferase knock-in, single point | reporter increase, % at 12.5 µM | AID 602393, 2012 | 350,000 tested, 2% active | 24 h; 100% = twice the neutral-well signal; in the data active means activation above about 40%;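 further: 0% = median of the plate's neutral control wells and 100% = double that signal; a rise in the Bmi1 reporter signal indicates esBAF inhibition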
PAX8 reporter = inhibitors of PAX8-driven TPO luciferase reporter, primary screen, RMG-I cells, single concentration. AID 652154, 2013. 360,000 tested, 1.2% active. SteadyGlo, 24 h. inhibition, % at 12.6 µM;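 active means mean replicate inhibition at least 60% with every replicate also reaching 60%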;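 further: luciferase light reporting Pax8 driven TPO promoter activity; plate controls were median of neutral control wells for no effect and mitoxantrone controls for full effect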
Numbers without * were called inactive; ? = inconclusive; . = not tested or not shown; ! = repeats disagree. Shown are actives, neighbours in structure and some others; about 4% of the full set was active somewhere.

SMILES	Wnt bcat act	TRPM1 prom inh	EWS-Fli block	MITF act	esBAF inh	PAX8 reporter
CC(=O)Nc1cnc(-c2cc(C)c(O)c(C)c2)cn1	0	.	-58	.	72*	-78
CN1C(=O)c2cc(NS(=O)(=O)c3ccccc3Cl)ccc2OC[C@@H]2O[C@@H](CC(=O)O)CC[C@@H]21	.	.	1	.	2	27
CCOC(=O)c1c(C)[nH]c(C(=O)OCC(=O)NCc2ccco2)c1C	.	.	-21	.	49*	-37
CC(C)NC(=O)N(C)C[C@@H]1OCCCC[C@H](C)Oc2ccc(NC(=O)NC3CCCCC3)cc2C(=O)N([C@@H](C)CO)C[C@H]1C	.	.	0	.	4	13
O=C(Nc1ccc([N+](=O)[O-])cc1Cl)c1cc(Cl)ccc1O	-22	74*	9	-74	-71	-215
O=C(CN1C(=O)CCC1=O)c1ccc(-c2ccccc2)cc1	4	-9	-13	1	.	-29
CCOc1ccccc1CNS(=O)(=O)c1ccc(-c2cnc(C3CC3)o2)cc1	-6	38	59*	-36	-31	36
O=C(C[C@H]1C[C@@H]2c3cc(NC(=O)Nc4ccc(C(F)(F)F)cc4)ccc3O[C@@H]2[C@H](CO)O1)NCCc1ccccc1	.	.	18	.	-5	37
CC(C)NC(=O)Nc1ccc2c(c1)C(=O)N([C@@H](C)CO)C[C@@H](C)[C@@H](CN(C)S(=O)(=O)c1cn(C)cn1)O2	.	.	0	.	-3	.
CCCNC(=O)C[C@H]1CC[C@@H]2[C@H](COc3ccc(NC(=O)c4ccc(Cl)cc4)cc3C(=O)N2C)O1	.	.	-21	.	2	0
Cc1cccc(NC(=S)N2CCCCCC2)c1	.	5	.	-2	.	-5
C/C(=N/OCc1ccc(Br)cc1)c1ccccn1	18	-109	-44	117*	6	-149
O=C(C1CCOCC1)N1CC(=O)N2[C@H](C1)[C@H](c1ccc(/C=C/c3ccccc3)cc1)[C@@H]2CO	.	.	4	.	.	12
O=C(C[C@@H]1C=C[C@H](NC(=O)Nc2ccc(F)cc2)[C@H](CO)O1)NCCN1CCCC1	.	.	-2	.	7	0
CCOC(=O)CC(NC(=O)c1cc2cccc(OC)c2oc1=O)c1ccc(OC)cc1 (stereo unspecified)	6	-55	-6	59	50*	-59
CCCN(C)C[C@@H]1OCCCC[C@H](C)Oc2ccc(NC(=O)Nc3cccc4ccccc34)cc2C(=O)N([C@H](C)CO)C[C@@H]1C	.	.	.	.	.	5
COc1cc(NC(=O)COc2ccccc2[N+](=O)[O-])ccc1NC(=O)c1cccs1	14	74*	15	-74	50*	-5
CC1=NNC(=O)/C1=C\c1cn(-c2ccccc2)nc1-c1ccccc1	-1	95*	82*	-95	.	33
C[C@@H]1CN([C@@H](C)CO)C(=O)c2cc(NS(=O)(=O)c3ccc(F)cc3)ccc2O[C@@H](C)CCCCO[C@H]1CN(C)Cc1ccccc1	.	.	-4	.	-2	23
COc1ccc(-c2cnc3c(c2)C(=O)N([C@H](C)CO)C[C@H](C)[C@H](CN(C)S(=O)(=O)c2ccc(OC)cc2)O3)cc1	.	.	-2	.	.	.
Cc1cc(C)c2c(c1)/C(=N/NC(=O)c1ccc(O)cc1)CCC2	0	-6	4	8	.	19
COc1ccc(C(=O)Nc2cccc(-c3ccc(N4CCOCC4)nn3)c2)cc1OC	26	-92	-40	96*	19	-73
C[C@@H]1CN([C@H](C)CO)C(=O)c2cc(NC(=O)Nc3ccc4c(c3)OCO4)ccc2O[C@H]1CN(C)C(=O)Nc1ccc(C(F)(F)F)cc1	.	.	-42	.	31	65*
Cc1nc(C)c(-c2csc(NCc3ccco3)n2)s1	11	-66	-85	68	62*	.
C[C@@H]1CCCCO[C@@H](CN(C)C(=O)Cc2ccccc2)[C@H](C)CN([C@@H](C)CO)C(=O)c2cc(NC(=O)CCCCCC(=O)Nc3ccccc3N)ccc2O1	.	.	10	.	17	.
SMILES	Wnt bcat act	TRPM1 prom inh	EWS-Fli block	MITF act	esBAF inh	PAX8 reporter
COc1cccc(NC(=O)N2CC(=O)N3[C@H](CO)[C@H](c4ccc(Br)cc4)[C@@H]3C2)c1	.	.	9	.	.	.
COc1cccc(CN(C)C(=O)C(CCSC)NS(=O)(=O)c2ccc3c(c2)OCCO3)c1OC (stereo unspecified)	-1	-6	0	8	.	70*
O=C1c2ccccc2NC(c2ccc(-c3ccc(F)cc3)o2)N1O (stereo unspecified)	?	-73	-80	71	41*	-172
COCn1c(COc2ccc3ccccc3c2)nc2ccccc21	.	-81	.	?	79*	.
COc1cc(OC)cc(C(=O)NCC(=O)OCC(=O)c2cc(C)n(Cc3ccco3)c2C)c1	-3	15	2	-15	.	92*
CC1CCCN(C(=O)CCc2nnc(-c3ccc4c(c3)OCO4)o2)C1 (stereo unspecified)	14	-22	.	22	42*	-91
Cc1noc(C)c1NC(=O)N(C)C[C@H]1Oc2ccc(NS(=O)(=O)c3cccs3)cc2CC(=O)N([C@H](C)CO)C[C@@H]1C	.	.	5	.	3	-2
